Measured values as given in PubChem BioAssay (EPA / NIEHS).
The source made the active and inactive calls. How the source made its calls: active means hit-call score of the fitted dose curve at least 0.9, where 1 is the maximum; inactive means score below 0.9.

assay: ATG_PBREM_CIS: Attagene CIS-FACTORIAL HepG2 Assay for human Phenobarbital-responsive Enhancer Module (PBREM) (AID 2282955); conditions: HepG2 PBREM cis-reporter, Attagene multiplexed transcription; actives raise or lower the signal
Outline: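 Reporter mRNA read by RT-PCR, 6-FAM primer extension, HpaI digestion and capillary electrophoresis. Transfected HepG2 cells, 24 h compound exposure. Gain or loss of signal fitted bidirectionally relative to DMSO baseline.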

outcome, inactive:
O=C(O)CC(O)C(=O)O (stereo not given)
CC(C)=CCCC(C)=CC=O
C=CC(=C)CCC=C(C)C
CC[C@H]1OC(=O)[C@H](C)[C@@H](O[C@H]2C[C@@](C)(OC)[C@@H](O)[C@H](C)O2)[C@H](C)[C@@H](O[C@@H]2O[C@H](C)C[C@H](N(C)C)[C@H]2O)[C@](C)(O)C[C@@H](C)C(=O)[C@H](C)[C@@H](O)[C@]1(C)O
O=C1CCC(N2C(=O)c3ccccc3C2=O)C(=O)N1 (stereo not given)
C[C@](N)(Cc1ccc(O)c(O)c1)C(=O)O
Nc1cccc(N)c1
Cn1c(=O)c2c(ncn2C)n(C)c1=O
Nc1nc2ncc(CNc3ccc(C(=O)N[C@@H](CCC(=O)O)C(=O)O)cc3)nc2c(=O)[nH]1
CC(=O)OCCC(C)C
CCCC(=O)OCC
COc1cccc(-c2ccc(/C=C\CN3CCCCCC3)cc2Cl)c1
O=C(OC[C@H]1O[C@@H](OC(=O)c2cc(O)c(O)c(OC(=O)c3cc(O)c(O)c(O)c3)c2)[C@H](OC(=O)c2cc(O)c(O)c(OC(=O)c3cc(O)c(O)c(O)c3)c2)[C@@H](OC(=O)c2cc(O)c(O)c(OC(=O)c3cc(O)c(O)c(O)c3)c2)[C@@H]1OC(=O)c1cc(O)c(O)c(OC(=O)c2cc(O)c(O)c(O)c2)c1)c1cc(O)c(O)c(OC(=O)c2cc(O)c(O)c(O)c2)c1
CCOCCOCCOCCO
O=C(O)c1cccc(N(Cc2cccnc2)c2ccc(OC(F)F)c(OC(F)F)c2)c1
